The entries come from a sample that favours hits as a whole.
TbREL1 primary: TbREL1 RNA ligase inhibitors, primary screen, biochemical, FRET fluorescence | RNA-editing ligase 1, mitochondrial (Trypanosoma brucei brucei), P86926 | TbREL1 RNA ligation | inhibition, % at 9.66 µM | hit rate 0.49% among 89,000 | AID 1117264, 2014;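 active means inhibition above the mean inhibition across all screened compounds plus 3 SD, cut at about 11% in these data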;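 further: 0% = plate median of test wells and 100% = NSC42067 control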
Target sequence (P86926 whole entry, looked up): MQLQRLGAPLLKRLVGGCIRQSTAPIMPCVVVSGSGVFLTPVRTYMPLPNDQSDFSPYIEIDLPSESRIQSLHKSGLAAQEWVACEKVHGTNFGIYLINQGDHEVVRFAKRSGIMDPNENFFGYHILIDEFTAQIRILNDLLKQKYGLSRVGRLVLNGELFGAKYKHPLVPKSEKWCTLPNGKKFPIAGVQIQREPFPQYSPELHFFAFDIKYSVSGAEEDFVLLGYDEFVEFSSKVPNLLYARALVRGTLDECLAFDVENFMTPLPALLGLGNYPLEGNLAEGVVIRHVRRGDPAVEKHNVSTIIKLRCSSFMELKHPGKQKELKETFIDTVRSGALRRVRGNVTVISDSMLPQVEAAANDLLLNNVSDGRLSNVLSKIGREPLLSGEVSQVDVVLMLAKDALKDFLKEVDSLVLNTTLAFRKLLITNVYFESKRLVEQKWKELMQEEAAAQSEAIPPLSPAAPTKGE
TbREL1 confirm: TbREL1 RNA ligase inhibitors, confirmation, biochemical, FRET fluorescence, triplicate | shares compounds with TbREL1 primary | TbREL1 RNA ligation | inhibition, % at 9.66 µM | hit rate 37% among 390 | AID 1117282, 2014;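 active means mean inhibition across replicates above a set limit taken from the earlier primary screen, cut at about 11% in these data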;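 further: 0% = REL1 with substrate and DMSO and 100% = REL1 plus control inhibitor NSC42067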
Starred values were filed as active, the others as inactive.

SMILES	TbREL1 primary	others
Cc1ccccc1CN1CCCCC(NC(=O)Nc2ccccc2)C1=O (stereo not drawn)	0
Cc1ccc(-c2cc3nc(-c4ccco4)cc(N4CCN(Cc5ccoc5)CC4)n3n2)cc1	1
COC(=O)c1cc(S(=O)(=O)N2CCN(c3ccccc3Cl)CC2)cn1C	0
COCCN=C1N[C@@H](c2ccc(Br)cc2)C(C(=O)OC)=C(C)N1Cc1ccccc1	5
CCCCNC(=O)O[C@H]1CC[C@@]23CCCN2C(=O)CCC[C@H]3[C@H]1CCC	3
CCOC(=O)[C@]12CCCC3=C1N(CCC3)C(=O)[C@@H](CC(=O)NCC1CCCCC1)C2	4
COc1ccccc1C=C1SC(=S)NC1=O	3
COC(=O)[C@]12C[C@H](CC(=O)NCCCCc3ccccc3)C(=O)N(Cc3ccco3)C1=C[C@H](C1CCCC1)O[C@@H]2C	-3
COc1ccc(-n2c(Cc3cccs3)nnc2SCC(=O)Nc2cccc3ccccc23)cc1	-2
COc1nc(OC)nc(N2CCC(C(=O)NCc3ccccc3OC)CC2)n1	1
CCc1ccc(OCCNc2cc(N3CCNC(C)C3)ccc2[N+](=O)[O-])cc1 (stereo not drawn)	12*	TbREL1 confirm=9
COCCN=c1scc(-c2ccco2)n1/N=C/c1ccc(O)c(O)c1O	9
Oc1cc2c(cc1O)[C@H]1c3ccc(O)c(O)c3OC[C@@]1(O)C2	21*	TbREL1 confirm=62*
Cc1ccccc1NC(=O)CSc1nnc(-c2cc(-c3ccccc3)n[nH]2)n1N	0
COc1ccc(NC(=O)CC2C(=O)N(c3ccc(OC)cc3)C(=O)N2C(C)C)cc1 (stereo not drawn)	2
Oc1ccc(CNc2ccccc2Br)c2cccnc12	14*	TbREL1 confirm=-1
C=CCn1c(COc2ccc(C)cc2)nnc1SCC(=O)c1ccc(-c2ccccc2)cc1	1
Nn1c(SCc2cccc3ccccc23)nnc1-c1cc(-c2ccc(F)cc2)n[nH]1	0
Cc1ccc(-c2cc(C#N)c3n(c2=O)CCC3)cc1	8
CCOC(=O)Cc1c(C)nc2cc(-c3ccc(C(C)(C)C)cc3)[nH]n2c1=O	-3
COc1cc(C(=O)N2CCN(S(=O)(=O)c3cc(C)ccc3C)CC2)ccc1OCC(=O)N1CCOCC1	7
COC(=O)[C@]12C[C@H](CC(=O)NCc3ccc(OC)c(OC)c3)C(=O)N(Cc3ccco3)C1=C[C@H](C1CCCC1)O[C@@H]2C	-2
CC(=NNC(=O)CSc1nnc(-c2ccccc2)n1-c1ccccc1)c1ccc2ccccc2c1	-2
C[C@H]1C2CC(OC(=O)Nc3ccc(F)cc3)C(C2)[C@H]2CCCCN21 (stereo partly drawn)	1
S=C(Nc1ccccc1Cl)OCCN1CCCC12CCC(c1ccccc1)CC2 (stereo not drawn)	0
SMILES	TbREL1 primary	others
COc1ccc(C2Nc3ccccc3C(=O)N2Cc2ccccc2)cc1COc1ccc(NC(C)=O)cc1 (stereo not drawn)	-1
CCC(NC(=O)c1cccc2c1C(=O)N(Cc1cccnc1)C2)c1ccccc1 (stereo not drawn)	0
COC(=O)N/N=C(\C)c1ccc(OC(F)F)cc1	4
Cc1nc(N2CCCCC2C)c2nnn(Cc3ccccc3)c2n1 (stereo not drawn)	0
COc1cccc(C(=O)N[C@H](C(=O)N2CCC[C@H]2C(=O)NCc2ccccc2)C2CCCCC2)c1	-2
COc1ccc(NC(=O)CSc2nc(C)c3c(c2C#N)CCCC3)cc1	-2
CCCNC(=O)C(=O)NCCC1=CCCCC1	1
C=CCc1c(C)nc2cc(-c3ccc(C)cc3)[nH]n2c1=O	-1
Cc1nn(CCC(=O)NNC(=O)NCc2ccccc2)c(C)c1[N+](=O)[O-]	5
CCC[C@H]1[C@@H](NC(=O)c2ccc(OC)cc2)CC[C@@]23CCCN2C(=O)CCC[C@@H]13	-4
O=C(O)c1cccc(S(=O)(=O)N(Cc2ccccc2)c2ccc(Cl)cc2)c1	-1
Cc1cc(NS(=O)(=O)c2ccc(NC(=S)NC(=O)c3ccccc3)cc2)no1	-1
Cc1ccc(NC(=O)OCCN2CCN(Cc3ccccc3)CCC2=O)cc1C	12*	TbREL1 confirm=0
O=C(NCc1cccs1)C1C2C=CC3(CN(Cc4ccccc4)C(=O)C13)O2 (stereo not drawn)	2
COc1cc2c(cc1OC)-c1cc(NCc3ccccn3)nc(=O)n1CC2	21*	TbREL1 confirm=23*
COc1ccc(CN2CCC(CNC(=O)NC3CCCC3)CC2)cc1	4
CN(C(=O)COC(=O)c1cc([N+](=O)[O-])ccc1N1CCOCC1)C1CCCCC1	-2
COc1ccc(CCN(Cc2cccs2)S(=O)(=O)c2ccc(F)cc2)cc1OC	0
O=C(C[n+]1cc2ccccc2c2ccccc21)c1ccccc1	13*	TbREL1 confirm=9
N#Cc1cnc(SCC(=O)c2ccccc2)nc1N	-2
CSc1ccccc1NC(=O)c1cccs1	5
O=C(NC1(O)C(=O)c2ccccc2C1=O)c1ccccc1	22*	TbREL1 confirm=49*
CCCCCCCCN1C(=O)[C@@H](CC(=O)NCCCN2CCCC2=O)C[C@@]2(C(=O)OC)C1=C[C@H](C(C)C)O[C@@H]2C1CC1	0
COc1ccccc1CNC(=O)COC(=O)CC1CC2CCC1C2 (stereo not drawn)	5
O=C(Nc1ccccc1F)O[C@@H]1CC[C@@]23CCCN2C(=O)CCC[C@H]3C1	-3
SMILES	TbREL1 primary	others
COC(=O)C1=C(C)N(Cc2ccccc2C(F)(F)F)C(=NCc2ccc(OC)cc2)NC1c1ccc(Cl)cc1 (stereo not drawn)	12*	TbREL1 confirm=16*
CC(=O)C(C(C)=O)C1(O)C(=O)c2ccccc2C1=O	7
O=S(=O)(c1cccs1)N1CCN(c2ccccc2)CC1	16*	TbREL1 confirm=3
COC(=O)C1=C(C)N(Cc2ccccc2)C(=O)N[C@H]1c1cccs1	-1
COc1ccc([C@H]2OC(=O)C[C@H]2C(=O)N2CCN(C(=O)C3CCCO3)CC2)cc1OC (stereo partly drawn)	-3
Cc1c(P(=S)(c2ccccc2)c2ccccc2)[n+]2ccccc2n1C/C=C/c1ccccc1	14*	TbREL1 confirm=22*
COc1ccc(-c2noc(CCC(=O)O)n2)cc1	1
CC(Nc1cc(N2CCNCC2)ccc1[N+](=O)[O-])c1ccccc1 (stereo not drawn)	4
COC(=O)c1ccc(Cn2ccc3ccc(-c4ccc5ccn(C(=O)c6ccccc6OC)c5c4)cc32)cc1	1
COc1ccc(-n2c(COc3ccccc3)nnc2SCC(=O)Nc2ccc3c(c2)OCCO3)cc1	-3
O=C(Cn1c(=O)oc2ccccc21)c1ccccc1	2
CSc1ccccc1NC(=O)CN(C)CC(=O)Nc1c(F)cccc1F	16*	TbREL1 confirm=9
COC(=O)[C@@H](N[C@H](/C=C/c1ccccc1)[C@@H](O)Cc1ccccc1)c1ccccc1	-5
Cc1nc2ccc(NC(=O)c3ccc(F)cc3Cl)cc2c(=O)[nH]1	-2
O=C(O)CC(C(=O)O)N1C(=O)/C(=C/c2ccc(-c3nc4ccccc4s3)o2)SC1=S (stereo not drawn)	84*
COC(=O)[C@]12C[C@H](CC(=O)NCCCN3CCCC3=O)C(=O)N(Cc3ccco3)C1=C[C@H](C1CCCC1)O[C@@H]2C	-3
Cc1occc1-c1nnc(SCC(=O)NCc2ccc(Cl)cc2)n1-c1ccccc1	-3

High-throughput results deposited in PubChem BioAssay by The Scripps Research Institute Molecular Screening Center.
